# Reference: the supplement of paper PMC8540655
# Test system: Aedes aegypti larvae
# Assay: larval motility relative to same well at 0 h (fraction); higher = more motile (less active compound), active = 0.4 or less
# Conditions: 10 µM; 2 h
# Experimental: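 MMV Pandemic Response Box compounds were tested at 10 µM (1% v/v DMSO) on Aedes aegypti larvae (18-24 h after hatching, about 10 per well, 96-well plates). Motility was quantified with INVAPP (200-frame movies) at 0, 2 and 24 h. Each well's motility was divided by its own 0 h score, and the median of 3 independent screens is reported.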
row,SMILES,larval motility
1,Cc1nc(-c2ccc(C3N(C)c4ccc(F)cc4C(=O)N3c3ccccc3)s2)cs1 (stereo not given),0.613 (inactive)
2,Cc1c(CN(C)C(=O)/C=C/c2cnc3c(c2)C(C)(C)C(=O)N3)oc2ccccc12,1.24 (inactive)
3,OB1OCc2c1ccc(Cl)c2F,0.987 (inactive)
4,Cc1nc(N(C)C(=O)Cc2ccc(-c3ccccn3)cc2)sc1S(N)(=O)=O,1.62 (inactive)
5,COc1cc(NC(=O)CN2C(=O)NC(c3ccccc3)(c3ccccc3)C2=O)cc(OC)c1,0.866 (inactive)
6,COC(=O)Nc1nc2c(C)cccc2[nH]1,0.678 (inactive)
7,O=C(O)/C=C/C=C/c1cccc(Oc2cc(Cl)cc(Cl)c2)c1,1.55 (inactive)
8,O=C(Nc1ccc(N2CCN(C(=O)c3ccccc3)CC2)cc1)c1ccc2c(c1)OCO2,0.946 (inactive)
9,NS(=O)(=O)c1ccc(NC(=O)NC(c2ccccc2)c2ccccc2)cc1,0.491 (inactive)
10,O=C(O)COc1cccc2c1CC[C@](O)(COC(=O)N(c1ccccc1)c1ccccc1)C2,0.909 (inactive)
11,Cc1cc(C)n2nc(C(=O)NS(=O)(=O)c3c(C)cccc3OC(F)(F)F)nc2n1,1.04 (inactive)
12,CC[C@@H]1C(=O)OC[C@@H]1Cc1cncn1C,1.22 (inactive)
13,COc1ccc(C[C@@H](C)[C@@H](C)Cc2ccc(OC)c(OC)c2)cc1OC,0.799 (inactive)
14,CC[N+]1(C/C2=C/CCCCCC2)CCC(NC(=O)C2c3cc(Cl)ccc3Oc3ccc(Cl)cc32)CC1 (stereo not given),1.22 (inactive)
15,O=S(=O)(Nc1ccccc1)c1ccc(NC(=S)Nc2ccccc2)cc1,0.779 (inactive)
16,O=C(Nc1nnc(-c2ccccc2)o1)c1ccc(F)cc1,0.832 (inactive)
17,COc1ccc(NC(=O)c2cc3ccccn3n2)cc1,0.48 (inactive)
18,O=S(=O)(Nc1ccc(-n2cccc2)cc1)c1ccc(Cl)c(Cl)c1,1.06 (inactive)
19,CCCC1(C2CC2)c2cc(Cl)ccc2NC(=O)N1C (stereo not given),0.846 (inactive)
20,Nc1nc(O)ncc1F,0.641 (inactive)

# Same assay, conditions: 10 µM; 24 h
row,SMILES,larval motility
1,Cc1nc(-c2ccc(C3N(C)c4ccc(F)cc4C(=O)N3c3ccccc3)s2)cs1 (stereo not given),0.822 (inactive)
2,Cc1c(CN(C)C(=O)/C=C/c2cnc3c(c2)C(C)(C)C(=O)N3)oc2ccccc12,1.15 (inactive)
3,OB1OCc2c1ccc(Cl)c2F,1.19 (inactive)
4,Cc1nc(N(C)C(=O)Cc2ccc(-c3ccccn3)cc2)sc1S(N)(=O)=O,1.81 (inactive)
5,COc1cc(NC(=O)CN2C(=O)NC(c3ccccc3)(c3ccccc3)C2=O)cc(OC)c1,1.08 (inactive)
6,COC(=O)Nc1nc2c(C)cccc2[nH]1,0.778 (inactive)
7,O=C(O)/C=C/C=C/c1cccc(Oc2cc(Cl)cc(Cl)c2)c1,0.995 (inactive)
8,O=C(Nc1ccc(N2CCN(C(=O)c3ccccc3)CC2)cc1)c1ccc2c(c1)OCO2,0.971 (inactive)
9,NS(=O)(=O)c1ccc(NC(=O)NC(c2ccccc2)c2ccccc2)cc1,0.689 (inactive)
10,O=C(O)COc1cccc2c1CC[C@](O)(COC(=O)N(c1ccccc1)c1ccccc1)C2,0.745 (inactive)
11,Cc1cc(C)n2nc(C(=O)NS(=O)(=O)c3c(C)cccc3OC(F)(F)F)nc2n1,1.13 (inactive)
12,CC[C@@H]1C(=O)OC[C@@H]1Cc1cncn1C,0.972 (inactive)
13,COc1ccc(C[C@@H](C)[C@@H](C)Cc2ccc(OC)c(OC)c2)cc1OC,0.813 (inactive)
14,CC[N+]1(C/C2=C/CCCCCC2)CCC(NC(=O)C2c3cc(Cl)ccc3Oc3ccc(Cl)cc32)CC1 (stereo not given),0.723 (inactive)
15,O=S(=O)(Nc1ccccc1)c1ccc(NC(=S)Nc2ccccc2)cc1,0.792 (inactive)
16,O=C(Nc1nnc(-c2ccccc2)o1)c1ccc(F)cc1,0.868 (inactive)
17,COc1ccc(NC(=O)c2cc3ccccn3n2)cc1,0.782 (inactive)
18,O=S(=O)(Nc1ccc(-n2cccc2)cc1)c1ccc(Cl)c(Cl)c1,0.808 (inactive)
19,CCCC1(C2CC2)c2cc(Cl)ccc2NC(=O)N1C (stereo not given),0.863 (inactive)
20,Nc1nc(O)ncc1F,1.04 (inactive)
